# Measurements reported in PubChem BioAssay (NCATS).
# “And” between values parts separate entries of the source, which are not always exact repeats. Equal entries are not always repeated. Results filed as inconclusive are left out. A call without a number means that no potency is given here. More than one record can exist for a structure, and the calls need not agree. The source made the active and inactive calls. Unless noted, the call rests on the fitted dose curve; in most records, active means well fitted curve in the direction sought with a large enough effect; inconclusive means small, poorly fitted or top-dose-only effect, or another doubt; inactive means no such curve, though single readings can be large; an effect the other way counts as inactive or inconclusive.
# Columns and labels:
# C33A = test: Primary qHTS to identify gynecologic anti-cancer compounds using libraries of approved drugs and bioactive compounds (AID 1345084); settings: Gynecologic cancer cell panel viability, ATPlite luminescence, 48 h; series mostly up to 57.5 µM; further: nearly all actives have a fitted effect of over 55% in size; further: potency means the concentration at half of the fitted maximal effect
# Method in brief: (§1)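 48 h compound exposure at 37 C, 5% CO2; five-point qHTS. ATPlite luminescence readout of cell ATP.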
# CAOV3 = test: as above; settings: Gynecologic cancer cell panel viability, ATPlite luminescence, 48 h; series mostly up to 57.5 µM
# Method in brief: as §1
# CASKI = test: as above; settings: Gynecologic cancer cell panel viability, ATPlite luminescence, 48 h; series mostly up to 57.5 µM
# Method in brief: as §1
# Es-2 = test: as above; settings: Gynecologic cancer cell panel viability, ATPlite luminescence, 48 h; series mostly up to 57.5 µM
# Method in brief: as §1
# HeLa = test: as above; settings: Gynecologic cancer cell panel viability, ATPlite luminescence, 48 h; series mostly up to 57.5 µM
# Method in brief: as §1
# Hek293T = test: as above; settings: Gynecologic cancer cell panel viability, ATPlite luminescence, 48 h, control line for the selectivity index; series mostly up to 57.5 µM
# Method in brief: as §1
# JEG-3 = test: as above; settings: Gynecologic cancer cell panel viability, ATPlite luminescence, 48 h; series mostly up to 57.5 µM
# Method in brief: as §1
# OV90 = test: as above; settings: Gynecologic cancer cell panel viability, ATPlite luminescence, 48 h; series mostly up to 57.5 µM
# Method in brief: as §1
# PA-1 = test: as above; settings: Gynecologic cancer cell panel viability, ATPlite luminescence, 48 h; series mostly up to 57.5 µM
# Method in brief: as §1
# SKOV3 = test: as above; settings: Gynecologic cancer cell panel viability, ATPlite luminescence, 48 h; series mostly up to 57.5 µM
# Method in brief: as §1
# Tov-21-G = test: as above; settings: Gynecologic cancer cell panel viability, ATPlite luminescence, 48 h; series mostly up to 57.5 µM
# Method in brief: as §1
# Tov112D = test: as above; settings: Gynecologic cancer cell panel viability, ATPlite luminescence, 48 h; series mostly up to 57.5 µM
# Method in brief: as §1
# [1] = Drug repurposing screens with cells derived from glioblastoma tumor samples (AID 1345199); settings: GBM patient neurospheres viability, ATP luminescence, 48 h; further: nearly all actives have a fitted effect of over 40% in size; further: potency means the concentration at half of the fitted maximal effect
# Method in brief: (§2)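 Four patient lines of CD133+ GBM neurospheres were screened at several concentrations; hits were retested in those lines plus three slower-growing GBM lines, using 48-hour treatment and ATP-based viability.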
# UISO = test: qHTS assay to identify novel small-molecules to repurpose for Merkel cell carcinoma treatment (AID 1296009); settings: MCC and control cell lines, CellTiter-Glo viability, 72 h; series mostly up to 46 µM; further: nearly all actives have a fitted effect of over 60% in size; further: potency means the concentration at half of the fitted maximal effect
# Method in brief: (§3)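 72 hr, 37 degree celsius; NPC 8-pt / MIPE 11-pt dose response; compound pinned in DMSO; CellTiter-Glo, 10 min RT, luminescence; normalized to no-cell and DMSO controls.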
# WaGa = test: as above; settings: MCC and control cell lines, CellTiter-Glo viability, 72 h; series mostly up to 46 µM
# Method in brief: as §3
# astro = test: Drug repurposing screens with cells derived from glioblastoma tumor samples (AID 1345199); settings: viability, ATP luminescence, 48 h; series mostly up to 45.9 µM; further: nearly all actives have a fitted effect of over 40% in size; further: potency means the concentration at half of the fitted maximal effect
# Method in brief: as §2
# [2] = biological target: Nuclear receptor subfamily 1 group I member 2 (Rattus norvegicus) (UniProt Q9R1A7); test: qHTS assay for small molecule activators of the rat pregnane X receptor (rPXR) signaling pathway (AID 651751; call rule not given here); settings: rPXR reporter cells, luciferase (One-Glo), 24 h
# Chain of Nuclear receptor subfamily 1 group I member 2 (Rattus norvegicus) (Q9R1A7 whole entry, looked up): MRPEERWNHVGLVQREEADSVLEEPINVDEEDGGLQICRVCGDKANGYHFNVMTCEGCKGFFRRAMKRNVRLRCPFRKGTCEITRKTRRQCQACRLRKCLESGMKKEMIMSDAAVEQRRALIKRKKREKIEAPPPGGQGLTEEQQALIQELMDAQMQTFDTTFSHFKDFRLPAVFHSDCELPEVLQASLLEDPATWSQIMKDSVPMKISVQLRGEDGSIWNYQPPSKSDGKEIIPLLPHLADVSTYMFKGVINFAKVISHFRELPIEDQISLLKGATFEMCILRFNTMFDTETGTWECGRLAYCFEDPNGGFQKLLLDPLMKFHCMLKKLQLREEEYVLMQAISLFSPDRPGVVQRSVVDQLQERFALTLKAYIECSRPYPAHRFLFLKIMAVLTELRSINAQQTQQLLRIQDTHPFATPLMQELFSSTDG
# [3] = qHTS assay for small molecule activators of the human pregnane X receptor (PXR) signaling pathway (AID 720659; call rule not given here)
# [4] = at 45.9 µM (top of the series), tumour line B
# [5] = at 45.9 µM (top of the series), tumour line D
# [6] = at 46.1 µM (top of the series), tumour line C
# [7] = at 46 µM (top of the series), tumour line A
smiles,measurement,setting,value
CCOC(=O)c1ncn2c1CN(C)C(=O)c1cc(F)ccc1-2,Potency,C33A,inactive
same,Potency,CAOV3,inactive
same,Potency,CASKI,inactive
same,Potency,Es-2,inactive
same,Potency,HeLa,inactive
same,Potency,Hek293T,inactive
same,Potency,JEG-3,inactive
same,Potency,OV90,inactive
same,Potency,PA-1,inactive
same,Potency,SKOV3,inactive
same,Potency,Tov-21-G,inactive
same,Potency,Tov112D,inactive
same,"activity, negative = cell killing",[1]; [4],-16% (inactive)
same,"activity, negative = cell killing",[1]; [5],3.15% (inactive)
same,"activity, negative = cell killing",[1]; [6],4.97% (inactive)
O=c1c(O)c(-c2ccc(O)c(O)c2)oc2cc(O)cc(O)c12,Potency,UISO,inactive
same,Potency,WaGa,inactive
same,Potency,C33A,inactive
same,Potency,CASKI,inactive
same,Potency,Es-2,inactive
same,Potency,HeLa,15.8 µM (active)
same,Potency,Hek293T,inactive
same,Potency,JEG-3,inactive
same,Potency,SKOV3,inactive
same,Potency,Tov-21-G,inactive
NC(CO)C(=O)NNCc1ccc(O)c(O)c1O (configuration not stated),Potency,CASKI,inactive
same,Potency,Es-2,inactive
same,Potency,HeLa,inactive
same,Potency,Hek293T,inactive
same,Potency,JEG-3,inactive
same,Potency,OV90,inactive
same,Potency,Tov-21-G,inactive
same,Potency,Tov112D,inactive
same,"activity, negative = cell killing",[1]; [4],-5.28% (inactive)
same,"activity, negative = cell killing",[1]; [5],-22% (inactive)
same,"activity, negative = cell killing",[1]; [7],-18.9% (inactive)
same,"activity, negative = cell killing",[1]; [6],12.3% (inactive)
same,Potency,astro,inactive
CN1CCN(CCCN2c3ccccc3Sc3ccc(Cl)cc32)CC1,Potency,UISO,inactive
same,Potency,C33A,inactive
same,Potency,CASKI,inactive
same,Potency,Es-2,inactive
same,Potency,HeLa,inactive
same,Potency,Hek293T,inactive
same,Potency,JEG-3,inactive
same,Potency,SKOV3,inactive
same,Potency,Tov-21-G,inactive
same,Potency,Tov112D,inactive
same,Potency,astro,20 µM (active)
Cn1cnc2c1c(=O)[nH]c(=O)n2C,Potency,UISO,inactive
same,Potency,WaGa,inactive
same,Potency,C33A,inactive
same,Potency,CASKI,inactive
same,Potency,Es-2,inactive
same,Potency,HeLa,inactive
same,Potency,Hek293T,inactive
same,Potency,JEG-3,inactive
same,Potency,OV90,inactive
same,Potency,PA-1,inactive
same,Potency,SKOV3,inactive
same,Potency,Tov-21-G,inactive
same,Potency,Tov112D,inactive
same,"activity, negative = cell killing",[1]; [4],0.295% (inactive)
same,"activity, negative = cell killing",[1]; [5],-15.5% (inactive)
same,"activity, negative = cell killing",[1]; [6],1.28% (inactive)
same,Potency,astro,inactive
same,max response,[2],2.94% (inactive)
Clc1ccccc1C(c1ccccc1)(c1ccccc1)n1ccnc1,Potency,UISO,inactive
same,Potency,WaGa,23.7 µM (active) and inactive
same,Potency,CAOV3,inactive
same,Potency,CASKI,inactive
same,Potency,Es-2,inactive
same,Potency,HeLa,inactive
same,Potency,JEG-3,inactive
same,Potency,SKOV3,inactive
same,Potency,Tov-21-G,inactive
same,Potency,Tov112D,inactive
same,"activity, negative = cell killing","[1]; at 20 µM (top of the series), tumour line C",1.49% (inactive)
same,Potency,[1]; tumour line A,11.2 µM (active)
same,Potency,astro,inactive
CN(Cc1cnc2nc(N)nc(N)c2n1)c1ccc(C(=O)N[C@@H](CCC(=O)O)C(=O)O)cc1,Potency,HeLa,0.199 µM (active)
same,Potency,Hek293T,0.158 µM (active)
same,Potency,JEG-3,0.316 µM (active)
same,Potency,SKOV3,inactive
same,Potency,Tov-21-G,0.1 µM (active)
same,"activity, negative = cell killing",[1]; [4],5.57% (inactive)
same,"activity, negative = cell killing",[1]; [5],3.85% (inactive)
same,"activity, negative = cell killing",[1]; [7],1.95% (inactive)
same,"activity, negative = cell killing",[1]; [6],-0.888% (inactive)
same,max response,[2],-4.55% (inactive)
same,outcome,[3],inactive
CC#C[C@]1(O)CC[C@H]2[C@@H]3CCC4=CC(=O)CCC4=C3[C@@H](c3ccc(N(C)C)cc3)C[C@@]21C,Potency,UISO,2.96 µM (active)
same,Potency,C33A,inactive
same,Potency,CAOV3,inactive
same,Potency,CASKI,inactive
same,Potency,Es-2,inactive
same,Potency,Hek293T,inactive
same,Potency,JEG-3,inactive
same,Potency,OV90,inactive
same,Potency,PA-1,inactive
same,Potency,SKOV3,inactive
same,Potency,Tov-21-G,inactive
same,Potency,Tov112D,inactive
same,outcome,[3],inactive
COc1ccccc1OCCNCC(O)COc1cccc2[nH]c3ccccc3c12 (configuration not stated),Potency,UISO,inactive
same,Potency,WaGa,inactive
same,Potency,C33A,inactive
same,Potency,Es-2,inactive
same,Potency,HeLa,inactive
same,Potency,PA-1,inactive
same,Potency,SKOV3,inactive
same,Potency,Tov-21-G,inactive
same,Potency,Tov112D,inactive
same,"activity, negative = cell killing",[1]; [6],3.12% (inactive)
same,Potency,[1]; tumour line A,11.2 µM (active)
COc1cc2c(c(OC)c1OC)-c1ccc(OC)c(=O)cc1[C@@H](NC(C)=O)CC2,Potency,UISO,inactive
same,Potency,WaGa,inactive
same,Potency,OV90,0.282 µM (active)
NS(=O)(=O)c1cc2c(cc1Cl)NCNS2(=O)=O,Potency,UISO,inactive
same,Potency,WaGa,inactive
same,Potency,C33A,inactive
same,Potency,CASKI,inactive
same,Potency,Es-2,inactive
same,Potency,HeLa,inactive
same,Potency,Hek293T,inactive
same,Potency,JEG-3,inactive
same,Potency,OV90,inactive
same,Potency,PA-1,inactive
same,Potency,SKOV3,inactive
same,Potency,Tov-21-G,inactive
same,Potency,Tov112D,inactive
same,"activity, negative = cell killing",[1]; [4],-16.5% (inactive)
same,"activity, negative = cell killing",[1]; [5],-0.301% (inactive)
same,"activity, negative = cell killing",[1]; [7],-4.73% (inactive)
same,"activity, negative = cell killing",[1]; [6],-21.1% (inactive)
same,Potency,astro,inactive
same,max response,[2],-0.0581% (inactive) and 1.2% (inactive)
same,outcome,[3],inactive
Cn1c(=O)c2[nH]cnc2n(C)c1=O,Potency,C33A,inactive
same,Potency,CAOV3,inactive
same,Potency,CASKI,inactive
same,Potency,Es-2,inactive
same,Potency,HeLa,inactive
same,Potency,Hek293T,inactive
same,Potency,JEG-3,inactive
same,Potency,OV90,inactive
same,Potency,PA-1,inactive
same,Potency,SKOV3,inactive
same,Potency,Tov-21-G,inactive
same,Potency,Tov112D,inactive
same,"activity, negative = cell killing",[1]; [4],-8.57% (inactive)
same,"activity, negative = cell killing",[1]; [5],-12.3% (inactive)
same,"activity, negative = cell killing",[1]; [7],-8.84% (inactive)
same,"activity, negative = cell killing",[1]; [6],-5.36% (inactive)
same,Potency,astro,inactive
same,max response,[2],5.46% (inactive)
same,outcome,[3],inactive
CNCCCC12CCC(c3ccccc31)c1ccccc12,Potency,WaGa,29.9 µM (active) and inactive
same,Potency,HeLa,inactive
same,Potency,Hek293T,inactive
same,Potency,JEG-3,inactive
same,Potency,OV90,17.8 µM (active)
same,Potency,SKOV3,11.2 µM (active)
same,Potency,Tov-21-G,inactive
same,Potency,Tov112D,inactive
same,"activity, negative = cell killing",[1]; [6],31.2% (inactive)
same,Potency,[1]; tumour line A,7.94 µM (active)
same,Potency,[1]; tumour line B,17.8 µM (active)
same,Potency,[1]; tumour line D,22.4 µM (active)
CN1CCN2c3ccccc3Cc3ccccc3C2C1 (configuration not stated),Potency,Es-2,inactive
same,Potency,HeLa,inactive
same,Potency,JEG-3,inactive
same,"activity, negative = cell killing",[1]; [6],-2.24% (inactive)
same,Potency,[1]; tumour line A,11.2 µM (active)
same,Potency,[1]; tumour line D,20 µM (active)
CC1(CN2CCC(n3c(=O)[nH]c4ccccc43)CC2)OCc2ccccc2-n2cccc21 (configuration not stated),Potency,UISO,inactive
same,Potency,WaGa,inactive
same,Potency,C33A,inactive
same,Potency,CASKI,inactive
same,Potency,Es-2,inactive
same,Potency,HeLa,inactive
same,Potency,Hek293T,inactive
same,Potency,JEG-3,inactive
same,Potency,PA-1,inactive
same,Potency,SKOV3,inactive
same,Potency,Tov-21-G,inactive
same,Potency,Tov112D,inactive
